Data from PubChem BioAssay (NCATS).
Results filed as inconclusive are left out. Active and inactive are the calls of the source. Unless noted, the call rests on the fitted dose curve.

Experiments:
[1] = target: Cytochrome P450 3A4 (Homo sapiens) (UniProt P08684); experiment: qHTS Assay for Inhibitors and Substrates of Cytochrome P450 3A4 (AID 884; active means well fitted curve in the direction sought with a large enough effect; an effect the other way counts as inactive or inconclusive; further: on the % scale 0 is the no-effect control and ±100 the full control effect; nearly all actives have a fitted effect of over 50% in size)
Outline: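 20 nM human CYP3A4 with 25 uM Luciferin-PPXE (at KM) in 200 mM KPO4, preincubated 10 min with compound; NADPH regeneration started a 60 min RT reaction. Luciferin detected by luminescence, normalized to 57 uM ketoconazole as full inhibition.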

[2] = Confirmation and Secondary Assay for Modulators of Hemoglobin Beta Chain Splicing at IVS2 654 locus (AID 910; active means well fitted curve in the direction sought with a large enough effect; an effect the other way counts as inactive or inconclusive;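 further: HeLa cells stably carrying EGFP split by mutant beta-globin IVS2-654 intron; % of control where 0% means no effect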)
Outline: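 HeLa cells stably expressing EGFP interrupted by β-globin IVS2-654 intron, seeded overnight in Opti-MEM/2% FCS, then treated 2 days at 37 °C. Restored splicing read as total peak GFP intensity per well by laser scanning cytometry (488 nm excitation, 500–520 nm emission); 500 nM antisense PNA as control.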

[3] = Confirmation and Secondary Assay for Modulators of Hemoglobin Beta Chain Splicing at IVS2 705 locus (AID 930; active means well fitted curve in the direction sought with a large enough effect; an effect the other way counts as inactive or inconclusive;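 further: HeLa cells stably expressing the EGFP-705 splicing reporter; GFP fluorescence per well restored by corrected splicing of the IVS2-705 intron in EGFP; % of control where 0% means no effect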)
Outline: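 Assay measures total GFP intensity per well in HeLa EGFP-705 cells after 2 days with compound; mis-splicing normally truncates EGFP, so fluorescence indicates corrected splicing.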

[4] = qHTS Assay for Lipid Storage Modulators (AID 1519); details: Drosophila S3 cells, BODIPY lipid droplet/cell ratio, laser cytometry, cells loaded with oleic acid; for activity change, negative = inhibition: at 57.5 µM (top of the series)
Outline: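 Cells seeded at 5,000 per well were treated with compounds over a concentration series and loaded with oleic acid (400 uM, as added). Lipid droplet fluorescence (488 nm excitation, 500-530 nm channel) was read by laser-scanning cytometry and normalized to 20 uM Triacsin C.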

[5] = target: Estrogen receptor (Homo sapiens) (UniProt P03372); experiment: qHTS assay for small molecule agonists of estrogen receptor alpha signaling (AID 588514);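 further: 0% = vehicle only and 100% = reference agonist; nearly all actives have a fitted effect of over 70% in size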
Outline: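 Reporter-gene assay. […] controls beta-lactamase in HEK 293 GripTite cells; after 18 hrs with compound, CCF4 substrate is added for 2 hrs and fluorescence is read.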

[6] = target: Bile acid receptor (Homo sapiens) (UniProt Q96RI1); experiment: qHTS assay for small molecule antagonists of farnesoid X receptor signaling (AID 588526); further: on the % scale 0 is the no-effect control and ±100 the full control effect
Outline: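 Antagonist mode: titrated compounds tested against chenodeoxycholic acid stimulation (normalized to 50 uM CDCA and DMSO) in GeneBLAzer HEK293T cells for 16 h. Beta-lactamase read by CCF4 fluorescence; IC50 from Hill fits.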

[7] = target: Peroxisome proliferator-activated receptor delta (Homo sapiens) (UniProt Q03181); experiment: qHTS assay for small molecule agonists of peroxisome proliferator-activated receptor delta signaling (AID 588534);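 further: 0% = DMSO basal wells and 100% = positive control agonist at 10 µM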
Outline: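 Reporter cells were plated and held 5 hrs at 37 C before compounds were added. After 18 hrs at 37 C, CCF4 dye was loaded for 2 hrs at RT and fluorescence measured.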

[8] = qHTS assay for small molecule antagonists of peroxisome proliferator-activated receptor delta signaling (AID 588535; active means well fitted inhibition curve with a large enough effect in the signal ratio, with a control signal flat, not every such curve was filed as active; the % refers to the signal ratio;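 on max response: cells co-treated with a PPAR-delta agonist as stimulator during compound exposure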); details: HEK293T PPARd-UAS-bla, beta-lactamase FRET ratio, 18 h; 460 nm channel
Outline: (§1)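 Cells were seeded at 4000 per well in assay medium containing 2% charcoal/dextran FBS and held 5 hrs at 37 C. Compounds were then added for 18 hrs. CCF4 substrate was applied for 2 hrs at room temperature before fluorescence reading.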

[9] = target: Peroxisome proliferator-activated receptor delta (Homo sapiens) (UniProt Q03181); experiment: as above
Outline: as §1

[10] = target: Peroxisome proliferator-activated receptor gamma (Homo sapiens) (UniProt P37231); experiment: qHTS assay for small molecule agonists of peroxisome proliferator-activated receptor gamma signaling (AID 588536; active means well fitted curve in the direction sought with a large enough effect in the signal ratio, with a control signal flat, not every such curve was filed as active; the % refers to the signal ratio;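 further: 0% = DMSO basal wells and 100% = rosiglitazone at 2 µM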)
Outline: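 Test agents, titrated, stimulated HEK293 UAS-bla cells overnight (16 h, 37 C). Substrate CCF4 was then added for two hours at room temperature before fluorescence reading.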

[11] = target: Peroxisome proliferator-activated receptor gamma (Homo sapiens) (UniProt P37231); experiment: qHTS assay for small molecule antagonists of peroxisome proliferator-activated receptor gamma signaling (AID 588537; active means well fitted inhibition curve with a large enough effect in the signal ratio, with a control signal flat, not every such curve was filed as active; the % refers to the signal ratio;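 further: reporter cells co-stimulated with 50 nM rosiglitazone agonist during compound treatment; % of control where 0% means no effect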)
Outline: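 Step one: plate 3000 HEK293 UAS-bla cells per well in medium with 1% stripped serum and hold 6-6.5 h at 37 C. Step two: add compound and 50 nM agonist for 16 h. Step three: CCF4 loading, fluorescence read.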

[12] = target: Vitamin D3 receptor (Homo sapiens) (UniProt P11473); experiment: qHTS assay for small molecule antagonists of vitamin D receptor signaling (AID 588541);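 further: receptor activated by calcitriol during compound treatment; on the % scale 0 is the no-effect control and ±100 the full control effect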
Outline: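 VDR-UAS-bla HEK293T cells in 2% charcoal-stripped FBS were stimulated with 1-alpha,25-dihydroxyvitamin D3 (3 nM final) plus compound for 16 h at 37 C. The beta-lactamase CCF4 readout was normalized to 50 nM agonist and DMSO, and Hill fits gave IC50.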

[13] = target: Vitamin D3 receptor (Homo sapiens) (UniProt P11473); experiment: qHTS assay for small molecule agonists of vitamin D receptor signaling (AID 588543);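 further: 0% = DMSO basal and 100% = reference agonist control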
Outline: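 GeneBLAzer VDR-UAS-bla HEK293T cells in 2% charcoal-stripped FBS medium were dosed with compound titrations for 16 h at 37 °C; CCF4 β-lactamase readout (405 nm ex, 460/530 nm em). EC50 and efficacy from Hill fits, normalized to 50 nM calcitriol (100%) and DMSO (0%).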

[14] = qHTS assay for small molecule agonists of retinoid X receptor alpha signaling (AID 588544); details: HEK293T RXRa-UAS-bla, beta-lactamase reporter, 18 h; 530 nm emission;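 on activation: 0% = DMSO basal wells and 100% = reference agonist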
[15] = target: Retinoic acid receptor RXR-alpha (Homo sapiens) (UniProt P19793); experiment: as above
[16] = target: Thyroid hormone receptor beta (Homo sapiens) (UniProt P10828); experiment: qHTS assay for small molecule agonists of thyroid hormone receptor beta signaling (AID 588545)
Outline: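 In this cell-based screen, titrated compounds act on HEK 293 cells held in medium with 2% charcoal/dextran FBS, NEAA and pyruvate for 18 hrs at 37 C. Responses are expressed relative to T3 (10 nM) as 100% and basal DMSO as 0%.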

[17] = qHTS assay for small molecule antagonists of retinoid X receptor alpha signaling (AID 588546; active means well fitted inhibition curve with a large enough effect in the signal ratio, with a control signal flat, not every such curve was filed as active; the % refers to the signal ratio;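 further: cells stimulated with 9-cis-retinoic acid as agonist; on the % scale 0 is the no-effect control and ±100 the full control effect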); details: HEK293T RXRa-UAS-bla, beta-lactamase ratio, antagonist mode; measured here: W530 green channel, cytotoxicity proxy
Outline: (§2)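 Beta-lactamase reporter inhibition, read as CCF4 fluorescence ratio (ex 405, em 460/530 nm) after 2 h at RT. HEK293T UAS-bla cells, 2500/well, were stimulated with 9-cis-RA at 500 or 100 nM final alongside test compound for 18 h at 37 C.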

[18] = target: Retinoic acid receptor RXR-alpha (Homo sapiens) (UniProt P19793); experiment: as above; details: HEK293T RXRa-UAS-bla, beta-lactamase ratio, antagonist mode
Outline: as §2

[19] = target: Thyroid hormone receptor beta (Homo sapiens) (UniProt P10828); experiment: qHTS assay for small molecule antagonists of thyroid hormone receptor beta signaling (AID 588547; active means well fitted inhibition curve with a large enough effect in the signal ratio, with a control signal flat, not every such curve was filed as active; the % refers to the signal ratio;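 further: cells stimulated with 0.4 nM T3 agonist during compound exposure; on the % scale 0 is the no-effect control and ±100 the full control effect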); details: TR-UAS-bla HEK293, beta-lactamase ratio, antagonist mode, 18 h
Outline: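 TR-UAS-bla GripTite HEK293 cells in 2% charcoal/dextran FBS medium; compounds 0.59 nM to 92 uM with T3 at 0.4nM final, 18 h at 37 C. Beta-lactamase read by CCF4 fluorescence (460/530 nm); Hill fits gave IC50 and efficacy.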

[20] = qHTS assay for small molecule agonists of the antioxidant response element (ARE) signaling pathway (AID 651741; active means well fitted activation curve with a large enough effect in the signal ratio; the % refers to the signal ratio; further: % of control where 0% means no effect)
Outline: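 HepG2 ARE-bla cells plated at 2,000 cells/well and incubated 5 h at 37 C/5% CO2 received 23 nL compound in DMSO. After 16 h at 37 C, LiveBLAzer B/G FRET substrate was applied for 2 h at room temperature and fluorescence read.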

[21] = qHTS assay for small molecule activators of the p53 signaling pathway (AID 651743; active means well fitted activation curve with a large enough effect in the signal ratio, not every such curve was filed as active; the % refers to the signal ratio; further: % of control where 0% means no effect); details: HCT-116 p53RE-bla, beta-lactamase FRET ratio, 16 h; activation: stronger effect = higher value
Outline: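 HCT-116 p53RE-bla, 4,000 cells/well; 5 h settle; cpd/DMSO 16 h, 37 C; LiveBLAzer B/G 2 h RT; fluorescence intensity.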

[22] = qHTS assay for small molecule activators of the nuclear factor-kappa B (NF-kB) signaling pathway (AID 651749; active means well fitted activation curve with a large enough effect in the signal ratio; the % refers to the signal ratio; further: % of control where 0% means no effect); details: NF-kB-bla ME-180 cells, beta-lactamase FRET ratio, 16 h; activation: stronger effect = higher value
Outline: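 Incubation lasted 16 hr at 37C in 5% CO2 after 23 nL compound addition to ME-180 NF-kB-bla cells. Activation appears as beta-lactamase-mediated FRET loss.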

[23] = target: Peroxisome proliferator-activated receptor alpha (Homo sapiens) (UniProt Q07869); experiment: qHTS assay for small molecule agonists of the peroxisome proliferator-activated receptor alpha (PPARalpha) signaling pathway (AID 651778; active means well fitted curve in the direction sought with a large enough effect; an effect the other way counts as inactive or inconclusive; further: % of control where 0% means no effect); details: PathHunter PPARalpha complementation, chemiluminescence, 6 h; stronger effect = higher value
Outline: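 Enzyme-fragment complementation assay in which ligand-bound PPARalpha translocates and forms an active enzyme that generates chemiluminescence. Cells were plated overnight, exposed to compound for 6 hr at 37 C, and then given detection reagent for 60 min at room temperature.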

[24] = qHTS assay for small molecule agonists of the antioxidant response element (ARE) signaling pathway measured by Nrf2-dependant transcriptional activity - cell viability counter screen (AID 720653; active means well fitted curve in the direction sought with a large enough effect in the repeat runs; an effect the other way counts as inactive or inconclusive; further: on the % scale 0 is the no-effect control and ±100 the full control effect); details: ARE-bla HepG2 viability, CellTiter-Glo ATP luminescence, 16 h; stronger effect = lower value
Outline: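 ARE-bla HepG2 cells treated with compounds for 16 h at 37C; this counter screen measures viability as intracellular ATP by CellTiter-Glo luminescence after 30 min at room temperature.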

[25] = qHTS assay for cell viability of HEK293 cells (AID 743288; active means well fitted curve in the direction sought with a large enough effect; an effect the other way counts as inactive or inconclusive; further: on the % scale 0 is the no-effect control and ±100 the full control effect; nearly all actives have a fitted effect of over 50% in size); details: ATP luminescence (CellTiter-Glo), 18 h; max response: stronger effect = lower value
Outline: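 Parental HEK293 cells were seeded at 2,000 cells/well, rested at least 5 h at 37 C, then exposed to compounds in DMSO for 18 h at 37 C. Viability was read as ATP-dependent luciferase luminescence after 30 min at room temperature.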

[26] = qHTS assay for cell viability of the p53RE-bla HCT-116 cell line (AID 743292; active means well fitted curve in the direction sought with a large enough effect; an effect the other way counts as inactive or inconclusive; further: on the % scale 0 is the no-effect control and ±100 the full control effect; nearly all actives have a fitted effect of over 55% in size)
Outline: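 Readout: CellTiter-Glo luminescence after 30 min RT. Treatment: compounds in DMSO, 16 h, 37 C. Cells: CellSensor p53RE-bla HCT-116, 4,000/well, preincubated 5 h.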

[27] = target: Ubiquitin carboxyl-terminal hydrolase 1 (Homo sapiens) (UniProt O94782); experiment: Inhibitors of USP1/UAF1: Pilot qHTS (AID 504865; active means well fitted curve in the direction sought with a large enough effect; an effect the other way counts as inactive or inconclusive;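 further: rhodamine fluorescence freed from ubiquitin-rhodamine substrate followed over time; top concentration of the series differs between compounds; on the % scale 0 is the no-effect control and ±100 the full control effect; nearly all actives have a fitted effect of over 35% in size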)
Outline: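 USP1/UAF1 complex (1nM) preincubated with compound 15 min at room temperature, then Ub-Rho substrate (150nM final) added. Fluorescence read kinetically at 480/540 nm, 6 reads every 60 seconds. Buffer: 50mM HEPES pH 7.8, 0.5mM EDTA, 0.1 mg/ml BSA, 1mM TCEP, 0.01% Tween-20.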

[28] = measured here: cell count channel max response
[29] = measured here: lipid channel max response

Chain of Peroxisome proliferator-activated receptor gamma (Homo sapiens) (P37231 whole entry, looked up): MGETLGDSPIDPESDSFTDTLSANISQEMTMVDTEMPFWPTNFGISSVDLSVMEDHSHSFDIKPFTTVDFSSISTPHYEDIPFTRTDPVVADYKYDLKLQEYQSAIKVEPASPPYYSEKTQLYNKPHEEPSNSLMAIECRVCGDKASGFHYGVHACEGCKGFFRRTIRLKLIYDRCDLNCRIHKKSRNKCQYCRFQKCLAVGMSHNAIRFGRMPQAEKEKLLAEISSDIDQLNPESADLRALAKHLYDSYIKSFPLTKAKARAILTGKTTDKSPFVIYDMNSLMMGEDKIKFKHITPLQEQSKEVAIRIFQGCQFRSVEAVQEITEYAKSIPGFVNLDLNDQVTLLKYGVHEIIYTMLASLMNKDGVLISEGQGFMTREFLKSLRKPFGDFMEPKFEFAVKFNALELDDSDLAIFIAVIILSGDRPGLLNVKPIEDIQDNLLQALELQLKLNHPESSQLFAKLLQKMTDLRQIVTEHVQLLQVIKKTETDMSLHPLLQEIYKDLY
Chain of Retinoic acid receptor RXR-alpha (Homo sapiens) (P19793 whole entry, looked up): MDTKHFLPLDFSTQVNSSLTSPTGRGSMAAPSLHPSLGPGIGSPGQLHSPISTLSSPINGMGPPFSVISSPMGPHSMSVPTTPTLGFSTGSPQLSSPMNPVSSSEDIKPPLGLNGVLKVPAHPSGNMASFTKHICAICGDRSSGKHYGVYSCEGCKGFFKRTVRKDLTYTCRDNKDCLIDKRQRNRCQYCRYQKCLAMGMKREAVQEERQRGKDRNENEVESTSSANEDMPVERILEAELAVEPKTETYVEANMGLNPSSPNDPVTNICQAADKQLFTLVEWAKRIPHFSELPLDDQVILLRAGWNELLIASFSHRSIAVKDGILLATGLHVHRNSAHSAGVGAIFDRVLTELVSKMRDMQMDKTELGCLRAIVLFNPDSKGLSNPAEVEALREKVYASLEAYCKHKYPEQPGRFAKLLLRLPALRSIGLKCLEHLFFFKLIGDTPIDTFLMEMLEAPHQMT
Chain of Thyroid hormone receptor beta (Homo sapiens) (P10828 whole entry, looked up): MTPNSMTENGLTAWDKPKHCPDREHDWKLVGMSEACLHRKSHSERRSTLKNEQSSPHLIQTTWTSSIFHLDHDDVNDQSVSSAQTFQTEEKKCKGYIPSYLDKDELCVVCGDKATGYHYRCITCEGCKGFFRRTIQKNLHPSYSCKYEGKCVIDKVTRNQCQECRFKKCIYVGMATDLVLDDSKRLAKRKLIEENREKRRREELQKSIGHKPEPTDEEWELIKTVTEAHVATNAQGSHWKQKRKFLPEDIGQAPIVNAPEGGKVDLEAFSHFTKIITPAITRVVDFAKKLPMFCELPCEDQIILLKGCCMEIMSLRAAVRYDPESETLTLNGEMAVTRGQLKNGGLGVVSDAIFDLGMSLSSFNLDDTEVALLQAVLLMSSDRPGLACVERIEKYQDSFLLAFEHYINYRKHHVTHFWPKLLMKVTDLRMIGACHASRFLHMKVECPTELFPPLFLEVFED
Chain of Vitamin D3 receptor (Homo sapiens) (P11473 whole entry, looked up): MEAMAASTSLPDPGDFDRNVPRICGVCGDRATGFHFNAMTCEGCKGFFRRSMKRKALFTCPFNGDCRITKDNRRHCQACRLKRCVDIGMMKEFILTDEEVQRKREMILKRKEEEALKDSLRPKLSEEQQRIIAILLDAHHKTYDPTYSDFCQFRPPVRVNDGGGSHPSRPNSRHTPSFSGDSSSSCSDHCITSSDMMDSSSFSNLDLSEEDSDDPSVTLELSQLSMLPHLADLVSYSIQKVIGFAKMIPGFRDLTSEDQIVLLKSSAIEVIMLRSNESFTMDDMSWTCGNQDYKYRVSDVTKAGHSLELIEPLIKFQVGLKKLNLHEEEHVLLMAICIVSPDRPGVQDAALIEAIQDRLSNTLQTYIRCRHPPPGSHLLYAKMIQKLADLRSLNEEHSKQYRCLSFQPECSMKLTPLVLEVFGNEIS
Chain of Peroxisome proliferator-activated receptor delta (Homo sapiens) (Q03181 whole entry, looked up): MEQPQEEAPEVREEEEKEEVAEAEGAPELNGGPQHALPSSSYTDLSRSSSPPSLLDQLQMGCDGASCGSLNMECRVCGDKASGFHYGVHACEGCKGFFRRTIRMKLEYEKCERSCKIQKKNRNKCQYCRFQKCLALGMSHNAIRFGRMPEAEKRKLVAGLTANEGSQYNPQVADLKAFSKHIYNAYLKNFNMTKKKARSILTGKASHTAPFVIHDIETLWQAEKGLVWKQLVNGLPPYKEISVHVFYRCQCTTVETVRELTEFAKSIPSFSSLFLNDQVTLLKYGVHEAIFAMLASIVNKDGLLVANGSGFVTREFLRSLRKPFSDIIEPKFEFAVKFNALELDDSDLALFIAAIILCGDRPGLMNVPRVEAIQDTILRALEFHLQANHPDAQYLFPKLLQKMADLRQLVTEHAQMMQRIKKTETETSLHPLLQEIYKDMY
Chain of Estrogen receptor (Homo sapiens) (P03372 whole entry, looked up): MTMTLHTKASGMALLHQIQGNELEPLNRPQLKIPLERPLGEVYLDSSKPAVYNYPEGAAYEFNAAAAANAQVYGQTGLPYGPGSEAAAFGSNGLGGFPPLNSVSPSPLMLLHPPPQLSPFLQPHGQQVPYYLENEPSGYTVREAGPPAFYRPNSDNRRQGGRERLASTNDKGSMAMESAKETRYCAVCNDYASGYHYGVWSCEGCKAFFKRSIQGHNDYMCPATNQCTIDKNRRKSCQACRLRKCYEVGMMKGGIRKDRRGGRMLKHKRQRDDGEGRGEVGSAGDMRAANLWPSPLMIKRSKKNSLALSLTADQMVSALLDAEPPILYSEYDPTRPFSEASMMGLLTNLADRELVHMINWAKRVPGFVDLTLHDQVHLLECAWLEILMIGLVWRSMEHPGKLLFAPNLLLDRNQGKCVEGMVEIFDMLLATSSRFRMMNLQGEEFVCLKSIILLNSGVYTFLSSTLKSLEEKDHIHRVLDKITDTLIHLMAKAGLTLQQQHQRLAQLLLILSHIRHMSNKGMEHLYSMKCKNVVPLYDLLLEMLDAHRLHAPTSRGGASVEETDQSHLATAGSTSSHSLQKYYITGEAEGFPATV
Chain of Bile acid receptor (Homo sapiens) (Q96RI1 whole entry, looked up): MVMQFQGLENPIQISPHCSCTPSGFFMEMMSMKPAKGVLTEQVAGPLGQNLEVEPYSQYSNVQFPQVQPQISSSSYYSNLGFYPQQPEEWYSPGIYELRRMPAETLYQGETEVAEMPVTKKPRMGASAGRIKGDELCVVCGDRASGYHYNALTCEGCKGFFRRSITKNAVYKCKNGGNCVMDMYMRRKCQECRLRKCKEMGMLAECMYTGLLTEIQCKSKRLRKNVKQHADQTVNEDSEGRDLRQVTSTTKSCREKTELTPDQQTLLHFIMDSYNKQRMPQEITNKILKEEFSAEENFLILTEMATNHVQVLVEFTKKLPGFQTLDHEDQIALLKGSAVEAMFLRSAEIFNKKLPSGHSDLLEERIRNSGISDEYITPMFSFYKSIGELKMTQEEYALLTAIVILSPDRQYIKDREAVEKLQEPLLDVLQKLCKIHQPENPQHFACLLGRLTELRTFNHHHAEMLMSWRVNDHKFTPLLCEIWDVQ
Chain of Ubiquitin carboxyl-terminal hydrolase 1 (Homo sapiens) (O94782 whole entry, looked up): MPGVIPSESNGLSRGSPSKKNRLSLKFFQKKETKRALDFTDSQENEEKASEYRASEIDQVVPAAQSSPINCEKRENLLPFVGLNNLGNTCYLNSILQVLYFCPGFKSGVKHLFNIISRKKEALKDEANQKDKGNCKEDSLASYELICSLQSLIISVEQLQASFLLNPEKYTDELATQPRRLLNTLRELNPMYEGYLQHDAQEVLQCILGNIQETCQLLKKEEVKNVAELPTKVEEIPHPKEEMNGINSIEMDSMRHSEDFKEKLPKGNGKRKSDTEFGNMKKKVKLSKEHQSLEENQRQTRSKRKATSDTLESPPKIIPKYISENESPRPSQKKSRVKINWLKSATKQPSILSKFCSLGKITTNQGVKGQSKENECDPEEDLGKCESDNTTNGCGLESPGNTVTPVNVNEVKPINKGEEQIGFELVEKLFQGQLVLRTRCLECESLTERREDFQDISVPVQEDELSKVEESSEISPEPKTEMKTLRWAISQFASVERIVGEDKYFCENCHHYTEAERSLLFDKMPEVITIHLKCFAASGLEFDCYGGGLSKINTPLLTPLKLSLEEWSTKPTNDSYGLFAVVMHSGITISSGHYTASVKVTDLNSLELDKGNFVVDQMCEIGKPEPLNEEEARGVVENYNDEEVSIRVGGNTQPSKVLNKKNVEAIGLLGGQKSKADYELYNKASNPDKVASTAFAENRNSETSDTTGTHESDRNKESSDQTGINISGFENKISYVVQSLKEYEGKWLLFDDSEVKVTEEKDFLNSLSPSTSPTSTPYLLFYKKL
Chain of Peroxisome proliferator-activated receptor alpha (Homo sapiens) (Q07869 whole entry, looked up, the tested form may be a part): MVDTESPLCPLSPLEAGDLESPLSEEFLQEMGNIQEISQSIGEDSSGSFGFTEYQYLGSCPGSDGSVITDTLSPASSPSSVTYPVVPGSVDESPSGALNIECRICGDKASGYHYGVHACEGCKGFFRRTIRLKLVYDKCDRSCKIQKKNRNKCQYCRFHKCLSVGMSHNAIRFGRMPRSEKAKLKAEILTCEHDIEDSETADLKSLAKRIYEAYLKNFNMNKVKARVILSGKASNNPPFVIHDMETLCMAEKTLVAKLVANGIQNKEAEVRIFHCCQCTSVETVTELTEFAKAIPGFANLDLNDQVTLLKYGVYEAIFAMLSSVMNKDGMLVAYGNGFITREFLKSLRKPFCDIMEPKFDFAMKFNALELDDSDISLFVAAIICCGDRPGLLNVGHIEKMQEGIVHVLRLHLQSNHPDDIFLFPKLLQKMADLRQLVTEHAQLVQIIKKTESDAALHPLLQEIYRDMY

CC(C)OC(=O)Nc1cccc(Cl)c1
5.17%: max response [4, 28]
2.77%: max response [8]
inactive: Potency [1] | Potency [2] | Potency [3] | activity change, negative = inhibition [4] 8.95% | Potency [5] | outcome [6] | outcome [7] | Potency [9] | outcome [10] | Potency [11] | outcome [12] | outcome [13] | Potency [15] | outcome [16] | max response [18] 4.34% | activity change % (negative = inhibition) [19] 12.8% | Potency [20] | activation [21] 1.93% | activation [22] 0.165% | max response [23] -1.91% | max response [24] -10.2% | max response [25] -6.02% | Potency [26]
-4.63%: max response [17]
15.8%: max response [4, 29]
-7.86%: max response [14]

COc1cc2c(cc1OC)[C@@H]1C(=O)c3ccc(O)c(CC=C(C)C)c3OC1CO2 (some centres undefined)
inactive: Potency [2] | Potency [3] | activity change, negative = inhibition [4] 7.74% | Potency [27]
14.6%: max response [4, 28]
25.6%: max response [4, 29]
